FBA Mtb inh = Mtb FBA enzyme inhibitors, primary screen, biochemical, fluorescence, strain H37Rv; Fructose-bisphosphate aldolase (Mycobacterium tuberculosis (strain ATCC 25618 / H37Rv)), …; inhibition, % at 1 µM; purified M. tuberculosis FBA, fluorescence read-out; 360,000 compounds, 2.3% hits; in the data active = inhibition above about 27%;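 note: 0% = vehicle and 100% = reference inhibitor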
Target sequence (P9WQA3 whole entry, looked up): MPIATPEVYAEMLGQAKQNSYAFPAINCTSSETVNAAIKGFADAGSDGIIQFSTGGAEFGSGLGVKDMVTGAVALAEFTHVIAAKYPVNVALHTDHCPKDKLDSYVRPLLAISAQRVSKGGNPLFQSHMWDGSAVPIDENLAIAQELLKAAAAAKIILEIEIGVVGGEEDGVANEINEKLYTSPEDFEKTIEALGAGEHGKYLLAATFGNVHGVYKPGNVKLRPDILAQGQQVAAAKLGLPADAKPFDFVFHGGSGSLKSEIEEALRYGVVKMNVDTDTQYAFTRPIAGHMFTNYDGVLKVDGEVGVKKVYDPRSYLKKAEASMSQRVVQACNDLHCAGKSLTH
CCHF vOTU inh-1 = CCHFV vOTU protease inhibitors, primary screen, biochemical, Pep-AMC substrate, fluorescence | Crimean-Congo hemorrhagic fever virus L polyprotein viral ovarian tumor (vOTU) protease … | inhibition, % at 11.5 µM | 370,000 compounds, 0.55% hits; note: 0% = vehicle wells with enzyme and 100% = no enzyme wells
BH1578 lux ind = inducers of Vibrio cholerae quorum light production without autoinducers, primary screen, BH1578 luxS cqsA deficient, single point; V. cholerae BH1578 lux reporter, luminescence, 6 h; activation, % at 18.7 µM; 350,000 compounds, 0.16% hits; in the data active = activation mostly above about 9.7%, no sharp cut-off
GDH-TPI counter-1 = GDH-TPI coupling enzyme inhibitors, primary screen, artefact control for M. tuberculosis FBA inhibitor project, biochemical, absorbance, full deck; inhibition, % at 4.8 µM; GDH-TPI coupled enzyme counterscreen, NADH absorbance; 360,000 compounds, 1.2% hits;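 note: 0% = DMSO wells and 100% = wells lacking the enzyme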
Mtb FBA inh conf = M. tuberculosis aldolase blockers, biochemical, fluorescence, strain H37Rv, confirmation; AID 651616, 2012; shares compounds with FBA Mtb inh; purified M. tuberculosis FBA, fluorescence read-out; inhibition, % at 1 µM; 5,600 compounds, 78% hits; in the data active = inhibition above about 27%;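 note: 0% = vehicle wells and 100% = reference inhibitor wells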
GDH-TPI counter-2 = GDH-TPI coupling enzyme inhibitors, artefact control for M. tuberculosis FBA inhibitor project, biochemical, fluorescence, high throughput | GDH-TPI coupled enzyme counterscreen | inhibition, % at 1 µM | 5,600 compounds, 81% hits | shares compounds with FBA Mtb inh; in the data active = inhibition above about 10%
CCHF vOTU inh-2 = CCHFV vOTU protease inhibitors, confirmation, biochemical, Pep-AMC substrate, fluorescence; inhibition, % at 11.5 µM; Recombinant CCHFV vOTU; 1,900 compounds, 17% hits; shares compounds with CCHF vOTU inh-1
Numbers without * were called inactive; i = inactive; . = not tested or not shown; + = active, no number. Shown are actives, neighbours in structure and some others; about 3.9% of the full set was active somewhere. Cut-off read from the data, not from the text of the source, unless noted: active = inhibition above about 30%; inactive = the rest.

SMILES	FBA Mtb inh	CCHF vOTU inh-1	BH1578 lux ind	GDH-TPI counter-1	Mtb FBA inh conf	GDH-TPI counter-2	CCHF vOTU inh-2
c1ccc2oc(-c3[nH]ncc3CN(Cc3ccncc3)CC3CCCO3)cc2c1 (stereo not given)	0	-3	0	-7	.	.	.
O=C(Nc1nc(-c2ccccc2)cs1)c1ccccc1NS(=O)(=O)c1ccc(F)cc1	37*	38*	0	2	+	+	-2
CC(C)Cn1c(N)c(C(=O)COC(=O)c2c(O)c(Cl)cc(Cl)c2Cl)c(=O)n(C)c1=O	5	41*	i	-2	.	.	-5
Cc1ccc(S(=O)(=O)Nc2ccc3cc([N+](=O)[O-])ccc3c2[N+](=O)[O-])cc1	-6	31*	i	4	.	.	23
Clc1ccc2nc(-c3cccc(SC4CCCCC4)c3)c(NCc3ccccc3)n2c1	1	2	-1	6	.	.	.
Cc1ccc(NC(=O)COC(=O)C2C3CC4OC(=O)C2C4C3)cc1 (stereo not given)	0	40*	i	-5	.	.	-22
Cc1ccc(C=Nc2ccccc2C(N)=O)cc1	65*	-87	-12	1	83*	74*	.
Cc1ccn2cc(-c3cccc(NC(=O)CCC(=O)O)c3)nc2c1	44*	-22	i	7	45*	34*	.
CCCCCCCCN1C(=O)[C@H](CC(=O)N2CCN(C(=O)OCC)CC2)C[C@@]2(C(=O)OC)CC(C)(C)CC=C12	.	32*	.	.	.	.	22
O=C(c1ccc(N2CCN(S(=O)(=O)c3ccccc3)CC2)c([N+](=O)[O-])c1)N1CCOCC1	0	2	0	5	.	.	.
Cc1ccc(NC(=O)NNS(=O)(=O)c2ccc(Br)cc2)cc1	3	6	0	1	.	.	.
Cc1[nH][nH]c(=O)c1N=Nc1ccccc1Cl	4	9	-1	17	.	.	.
O=C(NCCCN1CCCC1=O)NC12CC3CC(CC(C3)C1)C2	-3	-1	-3	-1	.	.	.
Cc1cc(=O)oc2c(C)c(OC3CCCCC3=O)ccc12 (stereo not given)	39*	-11	i	21	+	192*	.
O=S(=O)(c1cccc(-c2cn3ccccc3n2)c1)N1CCCCC1	5	13	2	6	.	.	.
O=C1N/C(=N/N=C/c2ccco2)SC1Cc1ccccc1 (stereo not given)	-1	14	-1	27	.	.	.
O=C(O)c1ccc(Nc2nc(-c3cc4ccccc4oc3=O)cs2)cc1O	11	3	0	18	.	.	.
COc1cc(OC)cc(-c2c(-c3cccs3)c3cc(Br)ccc3n2C)c1	4	31*	-1	14	.	.	-28
Cc1ccccc1-c1nn(-c2ccc(F)cc2F)cc1CNCCCO	2	-10	0	9	.	.	.
CCOC(=O)/C=C(\C)Sc1cc(=O)oc2ccccc12	-9	-4	0	8	.	.	.
CC(C)(CC(=O)OCC(=O)Nc1ccccc1F)CC1=NS(=O)(=O)c2ccccc2N1	-1	2	0	-2	.	.	.
c1ccc(-n2cnnc2SCc2cn3cccnc3n2)cc1	103*	-108	4	-1	102*	76*	.
COCc1cc(N2CCN(C(=O)OC(C)(C)C)C[C@H]2C)ccc1N1CCN(Cc2ccccc2)[C@@H](C)C1	.	5	.	.	.	.	.
c1ccc2c(c1)CCN(c1nc3ccccc3n3cnnc13)C2	5	-1	0	4	.	.	.
N#Cc1c(NC(=O)c2ccc(Br)o2)n(-c2ccccc2)c2nc3ccccc3nc12	48*	30*	0	12	34*	25*	-39
SMILES	FBA Mtb inh	CCHF vOTU inh-1	BH1578 lux ind	GDH-TPI counter-1	Mtb FBA inh conf	GDH-TPI counter-2	CCHF vOTU inh-2
CCN(C(=S)NC(=O)c1ccco1)c1cccc2ccccc12	29*	46*	-4	5	92*	73*	-44
COCCCNc1ncnc2c1sc1nc(-c3ccco3)c3c(c12)CC(C)(C)OC3	39*	-21	i	39*	98*	94*	.
CCc1nnc(N/N=C/c2ccccc2Cl)n1N	-8	84*	i	7	.	.	-16
CCOP(=O)(OCC)c1nc(Cc2ccccc2)oc1NCc1ccccc1	0	0	i	6	.	.	.
CC1(C)Cc2c(c(-c3ccco3)[nH]c(=O)c2C#N)CS1	30*	32*	-1	17	22	17*	-6
CC(=O)N/C(=N\c1nc(C)cc(C)n1)Nc1ccc(Cl)cc1Cl	2	6	-1	12	.	.	.
O=S(=O)(Nc1cccc(-c2cn3c(n2)SCC3)c1)c1ccccc1F	1	7	1	8	.	.	.
COc1ccc2c(c1)NP(=S)(c1ccccc1)N2C (stereo not given)	27*	38*	i	2	67*	55*	-18
COc1ccc2c(O)c(-c3c(C)cc(C)cc3C)c(=O)[nH]c2c1	46*	-13	-1	17	-6	-7	.
CC1=CC2=NC(=O)CC(C)(C(=O)N(CC(=O)NC(C)(C)C)Cc3cccs3)N2C=C1 (stereo not given)	101*	-36	i	20	149*	125*	.
CCN(CC)CCCNC(=O)c1oc2ccc3c(c2c1C)C(O)CC(C)(C)O3 (stereo not given)	44*	-14	i	14	55*	43*	.
CN(C)c1ccc(C=c2c3cc(O)ccc3n3c2cc(-c2ccccc2)[n+]3C)cc1	-5	47*	-1	23	.	.	41*
CCCCn1c(NC(=O)c2ccccc2)c(C#N)c2nc3ccccc3nc21	20	121*	4	15	.	.	90*
CC1(C)Oc2ccc3ccc(=O)oc3c2/C(=C/N)C1=O	1	3	0	16	.	.	.
COc1ccc(CC2=NCCc3cc(OC)c(OC)cc32)cc1OC	94*	-105	0	17	+	157*	.
CCCCCCCCC(=O)NC(NC(=S)N1CCOCC1)C(Cl)(Cl)Cl (stereo not given)	-3	36*	-14	1	.	.	-6
CCN(CC)S(=O)(=O)c1cc(C(=O)OCC(=O)Nc2ccc(-c3nc4ccc(C)cc4s3)cc2)ccc1F	13	-9	i	3	.	.	.
O=C1Nc2ccc(S(=O)(=O)N(CCO)CCO)c3cccc1c23	32*	-61	2	8	0	-5	.
COC(=O)C1=C(C)N(Cc2cccc(C(F)(F)F)c2)C(=NCc2ccc(OC)cc2)NC1c1cccc(F)c1 (stereo not given)	.	35*	.	.	.	.	4
C=CCc1ccc(OCCCNCc2ccccc2)c(OC)c1	3	31*	-2	25	.	.	-5
COc1ccc(C(C#N)N2CCOCC2)cc1 (stereo not given)	2	19	0	5	.	.	.
O=C(Cc1ccc(Cl)cc1)NC1CCCCCC1	2	7	i	2	.	.	.

High-throughput results (PubChem)
